In PubChem BioAssay:

test: PSAC antagonists in infected red cells, primary screen, cell-based, P. falciparum Indochina, OD700, 2 h (AID 1155);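 further: lysis reports solute entry through the parasite surface anion channel PSAC; channel blockers reduce lysis of infected cells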; conditions: P. falciparum Indochina infected erythrocytes, osmotic lysis OD700; higher = more signal, called active from +8 up or from −8 down

z-score, inactive:
C[n+]1ccc(-c2ccc(CO)cc2)cc1 -0.376, CC(C)=CCCC(C)=CCON=C1C[C@@H](O)[C@@H](O)[C@@H]2[C@@H]3C(=O)N(c4cccc(Oc5ccccc5)c4)C(=O)[C@@H]3CC[C@@H]12 -0.298, CO[C@@H]1COC(=O)[C@H](CCSC)NC(=O)CC=C[C@@H](C)COC(=O)[C@H](C)NC(=O)CC=C[C@H]1C 0.327, CON=CC[C@@H]1C=C[C@H](OC(C)=O)[C@@H](COC(C)=O)O1 0.0956, CC(C)CON=C1C[C@@H](O)[C@@H](O)[C@@H]2[C@@H]3C(=O)N(c4ccc(F)cc4F)C(=O)[C@@H]3CC[C@H]12 -0.996, CC(C)(C)N1C(=O)[C@H]2[C@H]3[C@H](O)[C@H](O)CC(=NOCc4ccccc4)[C@H]3CC[C@H]2C1=O 0.54, C[C@@H](c1ccccc1)N1C(=O)[C@H]2[C@H]3[C@H](O)[C@H](O)CC(=NOCc4ccccc4)[C@H]3CC[C@H]2C1=O 6.36, CCOC(=O)[C@H](Cc1ccccc1)NC(=O)CCC1CC(OC(=O)NCc2cccc3ccccc23)CC2(CCCC(COC(=O)NCC(c3ccccc3)c3ccccc3)O2)O1 (stereo partly drawn) 1.24
